Drawing on PubChem BioAssay (Tox21), this text covers outcome and Potency for eight compounds.

Records with an inconclusive call do not appear. Calls of active or inactive are those of the source. The call rests on the fitted dose curve; in most records, active means well fitted curve in the direction sought with a large enough effect in the repeat runs; inconclusive means weak or mixed curves; inactive means no such curve, though single readings can be large; an effect the other way counts as inactive or inconclusive.

A short description of assay [1]: qHTS RealTime-Glo MT Cell Viability Assay in HEK293 cells - 0 hour (AID 1224880). Further: top concentration of the series differs between compounds; nearly all actives have a fitted effect of over 45% in size. The gist of the method:
(§1)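 600 cells/well were plated with the nonlytic NanoLuc/prosubstrate reagent, pre-incubated 5 h, then given 23 nL of compound in DMSO. Incubation at 37 C for 40 h, with luminescence from viable-cell-reduced substrate read repeatedly from 0 h.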
For orientation: Quantitative high-throughput screening tests each substance at several concentrations.

Assay [2] in a line: A CellTox Green Cytotoxicity Assay to monitor cytotoxicity in HEK293 cells - 32 hour (AID 1224881). Further: nearly all actives have a fitted effect of over 40% in size. In short, it runs like this:
(§2)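 HEK293 cells, 600/well, were preincubated 5 hours and then exposed to compounds at 37 C for up to 40 hours. A cell-impermeant cyanine dye staining dead-cell DNA was read by fluorescence at 0, 8, 16, 24, 32 and 40 h time points.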

Assay [3] can be described thus: A CellTox Green Cytotoxicity Assay to monitor cytotoxicity in HepG2 cells - 0 hour (AID 1224882). Further: nearly all actives have a fitted effect of over 35% in size. The gist of the method: (§3)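 HepG2 cells, 600/well, preincubated 5 h with CellTox Green dye, then exposed to Tox21 compounds in DMSO at 37 C for up to 40 h. Dead-cell DNA fluorescence read at the indicated time point.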
The nature of assay [4]: A CellTox Green Cytotoxicity Assay to monitor cytotoxicity in HepG2 cells - 32 hour (AID 1224883). Further: nearly all actives have a fitted effect of over 50% in size. In short, it runs like this:
as §3

The nature of assay [5]: A CellTox Green Cytotoxicity Assay to monitor cytotoxicity in HEK293 cells - 8 hour (AID 1224884). Further: nearly all actives have a fitted effect of over 35% in size. The gist of the method: as §2
Assay [6] in a line: qHTS RealTime-Glo MT Cell Viability Assay in HepG2 cells - 16 hour (AID 1224885). Further: nearly all actives have a fitted effect of over 50% in size. In short, it runs like this: (§4)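 Cell number in HepG2 cultures estimated from NanoLuc luminescence generated by metabolic reduction of a prosubstrate by living cells. The homogeneous, nonlytic format allowed repeated reads at 0, 8, 16, 24, 32 and 40 h of compound exposure.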
The nature of assay [7]: qHTS RealTime-Glo MT Cell Viability Assay in HEK293 cells - 8 hour (AID 1224887). Further: top concentration of the series differs between compounds; nearly all actives have a fitted effect of over 50% in size. The gist of the method: as §1
A short description of assay [8]: A CellTox Green Cytotoxicity Assay to monitor cytotoxicity in HEK293 cells - 16 hour (AID 1224888). Further: nearly all actives have a fitted effect of over 35% in size. In short, it runs like this: as §2
Assay [9] can be described thus: qHTS RealTime-Glo MT Cell Viability Assay in HepG2 cells - 0 hour (AID 1224889). Further: nearly all actives have a fitted effect of over 50% in size. In short, it runs like this:
as §4

The nature of assay [10]: A CellTox Green Cytotoxicity Assay to monitor cytotoxicity in HepG2 cells - 8 hour (AID 1224890). Further: nearly all actives have a fitted effect of over 45% in size. The gist of the method:
as §3

Assay [11] is described as follows: qHTS assay to identify small molecule antagonists of the estrogen receptor alpha (ER-alpha) signaling pathway using the BG1 cell line in the presence of 0.1 nM 17-beta-estradiol - cell viability counter screen (AID 1259241). Further: nearly all actives have a fitted effect of over 40% in size. In short, it runs like this:
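CellTiter-Fluor read (30 min, 37C) on ER-alpha/ERE-luc VM7Luc4E2 cells; 22 hr compound treatment; agonist 0.1 nM E2 final; same-well multiplex.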

Assay [12] in a line: qHTS assay to identify small molecule antagonists of the androgen receptor (AR) signaling pathway using the MDA cell line in the presence of 0.5 nM R1881 - cell viability counter screen (AID 1259242). Further: nearly all actives have a fitted effect of over 45% in size. In short, it runs like this: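 MDA-kb2 cells (MMTV-luciferase, AR/GR responsive) were treated with compounds plus 0.5 nM R1881 (final) for 16 hr at 37C, 0% CO2. Viability was then read in the same wells as live-cell protease fluorescence (CellTiter-Fluor, 30 min).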

For assay [13], the target named is Estrogen receptor (Homo sapiens) (UniProt P03372). Put plainly: qHTS assay to identify small molecule antagonists of the estrogen receptor alpha (ER-alpha) signaling pathway using the BG1 cell line in the presence of 0.1 nM 17-beta-estradiol (AID 1259244). Further: nearly all actives have a fitted effect of over 50% in size. The gist of the method: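 VM7Luc4E2 cells (endogenous full-length ER-alpha, 4×ERE-luciferase), kept 5 days in phenol red-free, charcoal-stripped FBS medium; 4,000 cells/well. Compounds added with 0.1 nM (final) 17beta-estradiol, 22 hr at 37C; luminescence read with ONE-Glo after 30 min.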

Assay [14] can be described thus: qHTS assay to identify small molecule HDAC inhibitors (AID 1259364). Further: nearly all actives have a fitted effect of over 45% in size. Further: potency means the concentration at half of the fitted maximal effect. The gist of the method: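 Wild-type HCT-116 cells, plated overnight at 37 C, exposed to compounds 2 hr at 37 C; luminogenic HDAC-Glo substrate then added 30 min at room temperature. Luminescence reports relative endogenous class I/II HDAC activity.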
Assay [15] in a line: qHTS assay to identify small molecule HDAC inhibitors - cell viability counter screen (AID 1259365). In short, it runs like this:
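To flag cytotoxic hits, 1,500 wild-type HCT-116 cells per well, plated the day before, receive test compounds for 2hr at 37 C before CellTiter-Glo reagent and a luminescence read.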

Assay [16] in a line: qHTS assay to identify small molecule agonists of the sonic hedgehog signaling (Shh) pathway - cell viability counter screen (AID 1259366). Further: nearly all actives have a fitted effect of over 50% in size. In short, it runs like this: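 Fluorescence from CellTiter-Fluor reports live cells in this counter screen. NIH/3T3-derived Gli1-Luc reporter cells receive test compounds for 24hr at 37C; reagent goes in at 23hr.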
The nature of assay [17]: qHTS assay to identify small molecule antagonists of the sonic hedgehog signaling (Shh) pathway - cell viability counter screen (AID 1259367). Further: nearly all actives have a fitted effect of over 55% in size. The gist of the method:
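Cells: 3T3 Gli1-Luc, 2,000/well, 4 hr pre-incubation. Compounds in DMSO, then conditioned medium. Incubation 24 hr, 37C, 5% CO2. CellTiter-Fluor at 23 hr, 1 hr, fluorescence.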

The target of assay [18] is Androgen receptor (Homo sapiens) (UniProt P10275). Put plainly: qHTS assay to identify small molecule antagonists of the androgen receptor (AR) signaling pathway using the MDA cell line in the presence of 0.5 nM R1881 (AID 1259243). Further: nearly all actives have a fitted effect of over 50% in size. The gist of the method:
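MDA-kb2 cells (MMTV-luciferase, responsive to AR and GR) at 3,000/well, rested 5 h at 37C, 0% CO2, then given compounds plus 0.5 nM R1881 (final) for 16 hr. Luciferase read with ONE-Glo after 30 min at room temperature.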

The nature of assay [19]: qHTS RealTime-Glo MT Cell Viability Assay in HEK293 cells - 24 hour (AID 1224886). The gist of the method: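 Homogeneous bioluminescent viability format in HEK293 cells (600 cells/well). Following 5 h at 37 C/5% CO2, 23 nL compound was pintooled; the signal was measured repeatedly during 40 h incubation.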

Chain of Estrogen receptor (Homo sapiens) (P03372 whole entry, looked up): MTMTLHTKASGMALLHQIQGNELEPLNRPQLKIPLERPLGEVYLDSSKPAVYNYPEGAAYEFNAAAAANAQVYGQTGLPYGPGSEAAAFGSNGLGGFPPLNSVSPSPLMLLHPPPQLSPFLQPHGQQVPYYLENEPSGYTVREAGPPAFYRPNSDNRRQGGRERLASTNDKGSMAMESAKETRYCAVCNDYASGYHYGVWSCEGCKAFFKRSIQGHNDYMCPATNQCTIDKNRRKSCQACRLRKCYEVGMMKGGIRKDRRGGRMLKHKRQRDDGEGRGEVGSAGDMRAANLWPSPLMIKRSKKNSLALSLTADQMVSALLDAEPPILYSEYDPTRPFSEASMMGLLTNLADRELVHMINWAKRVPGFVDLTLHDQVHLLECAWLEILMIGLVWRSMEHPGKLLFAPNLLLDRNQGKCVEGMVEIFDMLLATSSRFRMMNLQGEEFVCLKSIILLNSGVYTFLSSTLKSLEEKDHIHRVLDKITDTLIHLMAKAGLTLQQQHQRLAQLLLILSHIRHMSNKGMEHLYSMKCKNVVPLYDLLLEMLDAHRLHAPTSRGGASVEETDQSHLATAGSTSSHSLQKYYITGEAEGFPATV
Chain of Androgen receptor (Homo sapiens) (P10275 whole entry, looked up): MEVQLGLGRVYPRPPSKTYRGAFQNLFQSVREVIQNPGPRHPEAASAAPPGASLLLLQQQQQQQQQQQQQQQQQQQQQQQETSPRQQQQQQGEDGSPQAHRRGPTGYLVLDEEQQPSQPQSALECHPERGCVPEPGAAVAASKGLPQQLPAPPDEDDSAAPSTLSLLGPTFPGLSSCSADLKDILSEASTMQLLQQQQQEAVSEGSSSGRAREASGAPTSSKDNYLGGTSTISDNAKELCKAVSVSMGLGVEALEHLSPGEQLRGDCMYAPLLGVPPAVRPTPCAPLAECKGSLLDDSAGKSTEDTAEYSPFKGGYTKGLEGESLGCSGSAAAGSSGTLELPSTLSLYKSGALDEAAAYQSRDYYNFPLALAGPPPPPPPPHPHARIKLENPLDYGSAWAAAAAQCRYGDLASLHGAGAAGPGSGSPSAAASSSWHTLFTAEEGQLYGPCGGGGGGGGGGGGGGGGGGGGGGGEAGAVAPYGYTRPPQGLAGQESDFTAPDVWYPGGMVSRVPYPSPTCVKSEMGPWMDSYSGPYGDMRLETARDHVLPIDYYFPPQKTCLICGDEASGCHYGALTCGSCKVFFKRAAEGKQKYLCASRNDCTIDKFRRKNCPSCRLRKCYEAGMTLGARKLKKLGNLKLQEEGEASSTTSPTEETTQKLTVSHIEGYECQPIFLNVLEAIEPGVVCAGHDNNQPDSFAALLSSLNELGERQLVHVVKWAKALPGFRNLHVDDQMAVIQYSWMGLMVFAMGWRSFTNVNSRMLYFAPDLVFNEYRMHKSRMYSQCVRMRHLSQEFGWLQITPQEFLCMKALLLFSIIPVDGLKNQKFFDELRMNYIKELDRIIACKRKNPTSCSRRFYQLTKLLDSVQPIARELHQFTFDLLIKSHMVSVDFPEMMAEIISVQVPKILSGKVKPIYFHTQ

As for `NNCc1ccccc1`, the compound was called inactive in [1], in assay [3], in [9], in [11] and in assay [15]. Further, the Potency entry in assay [2], in [4], in assay [5], in [6], in assay [7] and in [8] was “inactive” throughout. The Potency result in assay [10], in assay [12], in [13], in assay [16] and in assay [17] was “inactive” in each case. Moreover, in [14], the Potency is 11.1 µM (active).
`COC[C@@H](NC(C)=O)C(=O)NCc1ccccc1`: the compound was classed as inactive in assay [1], in assay [3], in [9], in [11] and in [15]. For the same compound, the Potency result in assay [2], in assay [4], in [5], in assay [6], in assay [7] and in assay [8] was “inactive” in each case. Moreover, the Potency entry in assay [10], in [12], in assay [18], in assay [14], in [16] and in [17] was “inactive” throughout.
For the compound `BrCCc1ccccc1`, the compound was called inactive in [1], in assay [3], in assay [9], in assay [11] and in [15]. In addition, the Potency entry in assay [2], in assay [4], in assay [5], in assay [6], in [7] and in [8] was “inactive” each time. The Potency result in [10], in assay [12], in assay [14], in assay [16] and in [17] was “inactive” throughout.
For `CC[C@H](O)C(C[C@H](C)N(C)C)(c1ccccc1)c1ccccc1`, the outcome in assay [1], in assay [3], in [9] and in assay [11] was inactive. Moreover, the Potency result in assay [2], in assay [4], in [5], in assay [6], in assay [7] and in assay [8] was “inactive” each time. Besides, the Potency entry in assay [10], in [12], in assay [13] and in [14] was “inactive” each time.
Consider `CNC(=O)Oc1cc(C)c(N(C)C)c(C)c1`, for which the result in assay [1], in assay [3], in assay [9], in [11] and in assay [15] was inactive. Moreover, the Potency result in assay [2], in [4], in [5], in [6], in assay [7] and in assay [8] was “inactive” throughout. Also, the Potency entry in assay [10], in assay [12], in [14] and in assay [16] was “inactive” in each case.
As for `CON(C)C(=O)Nc1ccc(Br)c(Cl)c1`, the result in assay [1], in [3], in assay [9] and in assay [15] was inactive. For the same compound, the Potency entry in assay [2], in [4], in assay [5], in assay [6], in assay [7] and in assay [8] was “inactive” throughout. In addition, the Potency result in assay [10], in assay [12], in assay [16] and in [17] was “inactive” each time.
On to `CCCOc1nn(C(=O)NS(=O)(=O)c2ccccc2C(=O)OC)c(=O)n1C`, for which the call in assay [1], in [3], in assay [9], in [11] and in [15] was inactive. The Potency entry in assay [2], in assay [5], in assay [6], in assay [19], in [7] and in assay [8] was “inactive” each time. The Potency result in assay [10], in assay [12], in [18], in assay [16] and in assay [17] was “inactive” each time.
Consider `CCOP(=S)(OCC)Oc1ccc(Cl)cc1Cl`, for which the result in [1], in [3], in [9], in [11] and in [15] was inactive. Also, the Potency entry in [2], in assay [4], in assay [5], in [6], in [7] and in assay [8] was “inactive” each time. The Potency entry in [10], in assay [12], in assay [13], in [14], in assay [16] and in assay [17] was “inactive” throughout.
